From PubChem BioAssay AID1159580 (chemical genetic matrix, 2015)
Hit rate of the full screen: of about 5,500 compounds, about 2,000 (36%) were called active. Another 18% or so got no clear call; they are omitted. No stated cut-off is given here; in the data, active means normalized growth mostly below about 0.91 (no sharp cut-off); inconclusive means no clear call, values can overlap the other calls; inactive means mostly above about 0.92. The list shows a part of the results.

Assay: chemical genetic growth profiling, strain panel (AID 1159580);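 further: tested at 20 µM; growth read once vehicle control cultures reached saturation at 30 °C; 1 = growth at the plate median or of vehicle wells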
Conditions: growth OD

Measured: normalized growth

CCCN1C[C@H](CSC)C[C@@H]2c3cccc4[nH]cc(c34)C[C@H]21
inactive: S. cerevisiae deletion strains, locus YKL009W, strain mrt4, stronger effect = lower value 1.01 | S. cerevisiae deletion strains, locus YKL068W, stronger effect = lower value 1.02 | S. cerevisiae deletion strains, locus YKL085W, strain MDH1 (second series), stronger effect = lower value 1 | S. cerevisiae deletion strains, locus YKL085W, strain MDH1, stronger effect = lower value 1 | S. cerevisiae deletion strains, locus YKL160W, strain elf1, stronger effect = lower value 1.01 | S. cerevisiae deletion strains, locus YKL190W, strain CNB1, stronger effect = lower value 0.995 | S. cerevisiae deletion strains, locus YKR001C, strain vps1, stronger effect = lower value 1.02 | S. cerevisiae deletion strains, locus YKR026C, strain gcn3, stronger effect = lower value 1.02 | S. cerevisiae deletion strains, locus YKR091W, strain srl3, stronger effect = lower value 0.997 | S. cerevisiae deletion strains, locus YLL001W, strain dnm1, stronger effect = lower value 1 | S. cerevisiae deletion strains, locus YLL026W, stronger effect = lower value 1.01 | S. cerevisiae deletion strains, locus YLL041C, strain sdh2, stronger effect = lower value 0.995 | S. cerevisiae deletion strains, locus YLR027C, strain aat2, stronger effect = lower value 1 | S. cerevisiae deletion strains, locus YLR039C, strain RIC1, stronger effect = lower value 1.11 | S. cerevisiae deletion strains, locus YLR058C, strain SHM2, stronger effect = lower value 1.01 | S. cerevisiae deletion strains, locus YLR102C, strain apc9, stronger effect = lower value 1.03 | S. cerevisiae deletion strains, locus YLR113W, strain HOG1, stronger effect = lower value 1.06 | S. cerevisiae deletion strains, locus YLR221C, strain rsa3, stronger effect = lower value 1 | S. cerevisiae deletion strains, locus YLR258W, strain gsy2, stronger effect = lower value 1.01 | S. cerevisiae deletion strains, locus YLR262C, strain YPT6 (second series), stronger effect = lower value 1.07 | S. cerevisiae deletion strains, locus YLR262C, strain YPT6, stronger effect = lower value 1.09 | S. cerevisiae deletion strains, locus YLR268W, strain sec22, stronger effect = lower value 1 | S. cerevisiae deletion strains, locus YLR320W, strain mms22, stronger effect = lower value 0.984 | S. cerevisiae deletion strains, locus YLR330W, strain CHS5, stronger effect = lower value 0.999 | S. cerevisiae deletion strains, locus YLR342W, strain FKS1 (second series), stronger effect = lower value 1.01 | S. cerevisiae deletion strains, locus YLR342W, strain FKS1, stronger effect = lower value 1 | S. cerevisiae deletion strains, locus YLR357W, strain rsc2, stronger effect = lower value 0.982 | S. cerevisiae deletion strains, locus YLR370C, strain arc18, stronger effect = lower value 1.01 | S. cerevisiae deletion strains, locus YLR371W, strain rom2, stronger effect = lower value 1.02 | S. cerevisiae deletion strains, locus YLR384C, strain iki3, stronger effect = lower value 1 | S. cerevisiae deletion strains, locus YLR418C, strain cdc73, stronger effect = lower value 0.985 | S. cerevisiae deletion strains, locus YML016C, strain PPZ1, stronger effect = lower value 0.998 | S. cerevisiae deletion strains, locus YML032C, strain rad52, stronger effect = lower value 1.03 | S. cerevisiae deletion strains, locus YML120C, strain ndi1, stronger effect = lower value 1.02 | S. cerevisiae deletion strains, locus YML124C, strain tub3, stronger effect = lower value 1.02 | S. cerevisiae deletion strains, locus YMR058W, strain fet3, stronger effect = lower value 0.999 | S. cerevisiae deletion strains, locus YMR078C, strain ctf18, stronger effect = lower value 1.03 | S. cerevisiae deletion strains, locus YMR125W, strain sto1, stronger effect = lower value 1.02 | S. cerevisiae deletion strains, locus YMR129W, stronger effect = lower value 1.02 | S. cerevisiae deletion strains, locus YMR205C, strain PFK2, stronger effect = lower value 1.02 | S. cerevisiae deletion strains, locus YMR223W, strain ubp8, stronger effect = lower value 1.02 | S. cerevisiae deletion strains, locus YMR231W, strain pep5, stronger effect = lower value 1.02 | S. cerevisiae deletion strains, locus YMR263W, strain SAP30, stronger effect = lower value 0.979 | S. cerevisiae deletion strains, locus YMR307W, strain GAS1, stronger effect = lower value 1.03 | S. cerevisiae deletion strains, locus YNL067W, strain RPL9B, stronger effect = lower value 0.975 | S. cerevisiae deletion strains, locus YNL071W, strain lat1, stronger effect = lower value 1.02 | S. cerevisiae deletion strains, locus YNL128W, strain TEP1, stronger effect = lower value 0.984 | S. cerevisiae deletion strains, locus YNL153C, strain GIM3, stronger effect = lower value 0.983 | S. cerevisiae deletion strains, locus YNL183C, strain NPR1, stronger effect = lower value 0.991 | S. cerevisiae deletion strains, locus YNL209W, strain ssb2, stronger effect = lower value 1 | S. cerevisiae deletion strains, locus YNL233W, strain BNI4, stronger effect = lower value 0.981 | S. cerevisiae deletion strains, locus YNL248C, strain rpa49, stronger effect = lower value 0.945 | S. cerevisiae deletion strains, locus YNL250W, strain rad50, stronger effect = lower value 1 | S. cerevisiae deletion strains, locus YNL271C, strain bni1, stronger effect = lower value 1.02 | S. cerevisiae deletion strains, locus YNL298W, strain CLA4, stronger effect = lower value 1.02 | S. cerevisiae deletion strains, locus YNL307C, strain MCK1, stronger effect = lower value 1.03 | S. cerevisiae deletion strains, locus YNL322C, strain KRE1 (second series), stronger effect = lower value 1.01 | S. cerevisiae deletion strains, locus YNL322C, strain KRE1, stronger effect = lower value 1 | S. cerevisiae deletion strains, locus YNR049C, strain mso1, stronger effect = lower value 1.01 | S. cerevisiae deletion strains, locus YNR052C, strain pop2, stronger effect = lower value 1.02 | S. cerevisiae deletion strains, locus YOL006C, strain TOP1, stronger effect = lower value 0.966 | S. cerevisiae deletion strains, locus YOL012C, strain htz1 0.77 | S. cerevisiae deletion strains, locus YOL147C, strain pex11, stronger effect = lower value 1.02 | S. cerevisiae deletion strains, locus YOR001W, strain rrp6, stronger effect = lower value 0.983 | S. cerevisiae deletion strains, locus YOR061W, strain CKA2, stronger effect = lower value 0.992 | S. cerevisiae deletion strains, locus YOR069W, strain VPS5, stronger effect = lower value 0.989 | S. cerevisiae deletion strains, locus YOR070C, strain gyp1, stronger effect = lower value 0.997 | S. cerevisiae deletion strains, locus YOR080W, strain dia2, stronger effect = lower value 1.02 | S. cerevisiae deletion strains, locus YOR083W, strain WHI5, stronger effect = lower value 0.966 | S. cerevisiae deletion strains, locus YOR106W, strain vam3, stronger effect = lower value 1.01 | S. cerevisiae deletion strains, locus YOR136W, strain idh2, stronger effect = lower value 1.02 | S. cerevisiae deletion strains, locus YOR144C, strain elg1, stronger effect = lower value 1.01 | S. cerevisiae deletion strains, locus YOR184W, strain ser1, stronger effect = lower value 1.05 | S. cerevisiae deletion strains, locus YOR231W, strain MKK1, stronger effect = lower value 1.08 | S. cerevisiae deletion strains, locus YOR265W, strain rbl2, stronger effect = lower value 1.02 | S. cerevisiae deletion strains, locus YOR270C, strain vph1, stronger effect = lower value 1.07 | S. cerevisiae deletion strains, locus YOR290C, strain snf2, stronger effect = lower value 1 | S. cerevisiae deletion strains, locus YOR316C, strain cot1, stronger effect = lower value 1.02 | S. cerevisiae deletion strains, locus YPL051W, strain arl3, stronger effect = lower value 1.01 | S. cerevisiae deletion strains, locus YPL055C, strain LGE1, stronger effect = lower value 0.946 | S. cerevisiae deletion strains, locus YPL078C, strain atp4, stronger effect = lower value 1.01 | S. cerevisiae deletion strains, locus YPL106C, strain sse1, stronger effect = lower value 1.03 | S. cerevisiae deletion strains, locus YPL240C, strain hsp82, stronger effect = lower value 1.01 | S. cerevisiae deletion strains, locus YPL241C, strain CIN2, stronger effect = lower value 1.03 | S. cerevisiae deletion strains, locus YPL256C, strain CLN2, stronger effect = lower value 1.06 | S. cerevisiae deletion strains, locus YPR119W, strain clb2, stronger effect = lower value 1.02 | S. cerevisiae deletion strains, locus YPR141C, strain kar3, stronger effect = lower value 1.01 | S. cerevisiae deletion strains, locus YPR163C, strain tif3, stronger effect = lower value 1.02 | S. cerevisiae deletion strains, locus YPR167C, strain met16, stronger effect = lower value 1.02 | S. cerevisiae deletion strains, strain wtn01, stronger effect = lower value 0.995 | S. cerevisiae strains, strain wild type, stronger effect = lower value 0.997
